The record followed here is PubChem BioAssay (NCATS).

Structures are written as SMILES. A number with no mark means an inactive call. Records with an inconclusive call do not appear. The source made the active and inactive calls. Unless noted, the call rests on the fitted dose curve; in most records, active means well fitted curve in the direction sought with a large enough effect; inconclusive means small, poorly fitted or top-dose-only effect, or another doubt; inactive means no such curve, though single readings can be large; an effect the other way counts as inactive or inconclusive. Some results are limits rather than exact numbers.

Assay [1] can be described thus: Cell Viability - BJ (AID 421; calls by dose curve;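 further: potency means the concentration at half of the fitted maximal effect; cells exposed to compound for 40 hours at 37 °C before readout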). The settings on record: BJ fibroblast viability, qHTS. In short, it runs like this:
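Normal human BJ foreskin fibroblasts, 1500/well in complete medium, treated 40 hr at 37 °C. Cellular ATP by CellTiter-Glo luminescence; normalized to DMSO and 100 uM tamoxifen, AC50 from Hill fit.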
On the technique in general: In qHTS, concentration-response curves come from the screen itself.

Assay [2] can be described thus: Cell Viability - Jurkat (AID 426;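 active means dose-dependent loss of cell ATP signal giving a full or clear fitted curve, ranked by lower potency value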; further: potency means the concentration at half of the fitted maximal effect). The settings on record: qHTS. In short, it runs like this:
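Cytotoxicity was scored as loss of cellular ATP, measured by luciferase-based luminescence, in Jurkat clone E6-1 cells after 40 h compound treatment; tamoxifen and doxorubicin served as positive controls.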

Assay [3] can be described thus: Cell Viability - Hek293 (AID 427;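 active means compounds whose dose-response curve shows a full or clear partial loss of cell viability, called from curve shape rather than a numeric limit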;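 further: potency means the concentration at half of the fitted maximal effect; cells exposed to compound for 40 hours at 37 °C before reading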). The settings on record: qHTS. In short, it runs like this:
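HEK293 cells in complete medium were exposed to compound for 40 hr at 37 °C, then cellular ATP was read by CellTiter-Glo luminescence. Data were normalized to DMSO (basal) and 100 uM tamoxifen (100% inhibition), and AC50 came from Hill fits.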

The nature of assay [4]: Cell Viability - HepG2 (AID 433; calls by dose curve;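 further: potency means the concentration at half of the fitted maximal effect; potency for ATP loss meaning cytotoxicity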). The settings on record: qHTS. A digest of the protocol: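 Cytotoxicity read as ATP loss (CellTiter-Glo luminescence) after 40 hr compound exposure of HepG2, 1500 cells/well, 37 °C. AC50 by Hill equation; 0% set by DMSO, 100% inhibition by 100 uM tamoxifen.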
Assay [5] is described as follows: Cell Viability - MRC5 (AID 434; calls by dose curve;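 further: potency means the concentration at half of the fitted maximal effect; potency reflects cytotoxicity seen as loss of intracellular ATP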). The settings on record: MRC5 lung fibroblast viability, qHTS. In short, it runs like this: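 AC50 values come from Hill-equation fits of intracellular ATP loss, measured by CellTiter-Glo luminescence. Normal lung fibroblasts (MRC5) had 40 hr compound treatment at 37 C, normalized between DMSO and 100 uM tamoxifen.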
The nature of assay [6]: Cell Viability - SK-N-SH (AID 435; calls by dose curve; further: potency means the concentration at half of the fitted maximal effect). The settings on record: SK-N-SH neuroblastoma cell viability qHTS. In short, it runs like this:
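qHTS cytotoxicity: CellTiter-Glo ATP luminescence after 40 h compound exposure of human neuroblastoma SK-N-SH cells at 37 °C. AC50 derived by Hill-equation fitting, with DMSO as basal and 100 uM tamoxifen as full inhibition.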

Assay [7] deals with Mitogen-activated protein kinase 10 (Mus musculus) (UniProt Q61831). Nature of the assay: JNK3 AlphaScreen Assay (AID 530; active means well fitted curve in either direction with a large enough effect, not every such curve was filed as active;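 further: kinase came from lysate of stimulated human HepG2 cells; signal reports phosphorylation of biotinylated GST-cJun 1-79 at Ser73 with 10 µM ATP; on the % scale 0 is the no-effect control and ±100 the full control effect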). The settings on record: JNK3 lysate, c-Jun phosphorylation; series mostly up to 57.1 µM. A digest of the protocol: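 Kinase buffer: 20 mM Tris-HCl pH 7.6, 10 mM MgCl2, 1 mM DTT, 0.1 mM Na3VO4, 0.01% Tween-20; ATP 10 uM. Substrate biotin-GST-cJun(1-79), enzyme from activated HepG2 lysates. Detection by Ser73 phospho-antibody AlphaScreen.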
Background: Alpha assays give light when donor and acceptor beads are brought close together.

Assay [8] can be described thus: Cell Viability - N2a (AID 540).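 Further: plate controls were DMSO alone for no effect and tamoxifen control for full effect; nearly all actives have a fitted effect of over 45% in size.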 The settings on record: N2a mouse neuroblastoma cell viability; activity change, negative = cytotoxicity: at 92.2 µM (top of the series). In short, it runs like this: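 In this qHTS cytotoxicity screen, ATP-dependent luciferase luminescence reports viable N2a cells after a 40 hr compound exposure in complete culture medium. Potencies are AC50 values from standard Hill equation fits.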

Assay [9] can be described thus: Cell Viability - NIH 3T3 (AID 541).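 Further: plate controls were DMSO alone for no effect and tamoxifen positive control for full effect; nearly all actives have a fitted effect of over 25% in size.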 The settings on record: NIH 3T3 cell viability, qHTS; activity change, negative = cytotoxicity: at 92.2 µM (top of the series). In short, it runs like this: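 In this cytotoxicity screen, acute toxicity is scored as an ATP drop measured by CellTiter-Glo in NIH 3T3 fibroblasts following a 40 hr, 37 °C incubation with compound.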

Assay [10] can be described thus: Cell Viability - HUV-EC-C (AID 542). Further: on the % scale 0 is the no-effect control and ±100 the full control effect; nearly all actives have a fitted effect of over 35% in size. The settings on record: HUV-EC-C endothelial cell viability, qHTS; series mostly up to 92.2 µM. A digest of the protocol:
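Concentration-dependent ATP loss in HUV-EC-C cells is the measure. Exposure lasts 40 hr at 37 °C; luminescence follows CellTiter-Glo addition, and Hill fits give AC50.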

Assay [11] in a line: Cell Viability - H-4-II-E (AID 543). Further: on the % scale 0 is the no-effect control and ±100 the full control effect; nearly all actives have a fitted effect of over 35% in size. The settings on record: H-4-II-E rat hepatoma viability; series mostly up to 92.2 µM. A digest of the protocol: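 AC50 from Hill-modelled qHTS concentration-response curves. H-4-II-E rat hepatoma cells in complete medium, 40 hr exposure at 37 °C, viability by CellTiter-Glo ATP luminescence.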
Assay [12] can be described thus: Cell Viability - SH-SY5Y (AID 544). Further: nearly all actives have a fitted effect of over 55% in size. The settings on record: SH-SY5Y neuroblastoma cell viability; viability change, negative = cytotoxic: at 92.2 µM (top of the series). A digest of the protocol: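 Quantitative HTS in SH-SY5Y neuroblastoma cells, 40 hr treatment at 37 °C, ATP content by luciferase luminescence; AC50 from Hill fits.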
Assay [13] is described as follows: Cell Viability - Renal Proximal Tubule (AID 545). Further: nearly all actives have a fitted effect of over 40% in size. The settings on record: renal proximal tubule cells viability, primary cells of rat origin; series mostly up to 91.7 µM. A digest of the protocol: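 Viability taken as intracellular ATP (CellTiter-Glo luminescence) after 40 hr, 37 °C compound treatment of primary proximal tubule cells from rat kidney, 1000 cells/well; Hill-equation fits of qHTS concentration-response data gave AC50.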

Assay [14] in a line: Cellular Toxicity (caspase-3) HepG2 (AID 654).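 Further: cells exposed to compound for 16 hours before reading; 0% = DMSO alone and 100% = caspase signal from 100 µM tamoxifen.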 The settings on record: HepG2 caspase-3 activation, luminescence; series mostly up to 92.2 µM. In short, it runs like this: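 Concentration-response AC50 values reflect caspase-3/7 induction in HepG2 cells after 16 hours of compound exposure, quantified by luminescence from liberated aminoluciferin and referenced to 100 uM tamoxifen as full stimulation.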

Assay [15] can be described thus: Cellular Toxicity (caspase-3) Jurkat (AID 655).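 Further: cells exposed to compound for 16 h at 37 °C before reading.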 The settings on record: Jurkat caspase-3 activation, luminescence; caspase-3 activation: at 92.2 µM (top of the series), DMSO = 0%, tamoxifen = 100%. A digest of the protocol: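 Luminescent Caspase-Glo 3/7 read-out (20 min, room temperature) after 16 h compound treatment at 37 C of 5000 Jurkat cells per well. AC50 derived by Hill-equation fitting, scaled between DMSO basal and 100 uM tamoxifen stimulation.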

Assay [16] is described as follows: Cellular Toxicity (caspase-3) HUV-EC-C (AID 656). The settings on record: HUV-EC-C cells, caspase-3 activation (apoptosis), vehicle = 0, 100 µM tamoxifen = 100%; series mostly up to 92.2 µM. In short, it runs like this:
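Luminescent Caspase-Glo 3/7 readout after 16 h, 37 °C compound exposure of HUV-EC-C endothelial cells, 1000 per well, complete medium. AC50 derived by Hill fitting, with DMSO as baseline and 100 uM tamoxifen as full activation.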

Assay [17] in a line: Cellular Toxicity (caspase-3) SHSY5Y (AID 657). The settings on record: SH-SY5Y caspase-3 activation, DMSO zero, 10 µM staurosporine = 100%; series mostly up to 91.7 µM. In short, it runs like this: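 Luminescent Caspase-Glo 3/7 read-out, 1 hr room temperature, follows 16 hours of compound treatment of SH-SY5Y cells at 37 °C. Normalization: DMSO basal, 10 uM staurosporine as 100%; AC50 values from Hill-equation concentration-response fits.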

A short description of assay [18]: Cellular Toxicity (caspase-3) BJ (AID 658). The settings on record: BJ fibroblasts, luminescence, normalized: DMSO 0%, staurosporine 100%; series mostly up to 91.7 µM. A digest of the protocol:
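Caspase-Glo 3/7 luminescence, read 1 hr after reagent at room temperature, in normal BJ fibroblasts exposed 16 hours at 37 °C. AC50 values from Hill-equation concentration-response, scaled between DMSO basal and 10 uM staurosporine as 100%.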

Assay [19] can be described thus: Cellular Toxicity (caspase-3) MRC-5 (AID 659). The settings on record: MRC-5 cells, luminescence, normalized: DMSO 0%, 10 µM staurosporine 100%; series mostly up to 91.7 µM. A digest of the protocol: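 Luminescent Caspase-Glo 3/7 read-out (1 h, room temperature) after a 16 h, 37 °C compound exposure of MRC-5 lung fibroblasts at 1500 cells/well. Concentration-response AC50 from Hill equation; 0% DMSO, 100% 10 uM staurosporine.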

Assay [20] in a line: Cell Viability - Mesenchymal (AID 546).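 Further: cells exposed to compound for 40 hours before reading.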 The settings on record: mesenchymal cells viability, qHTS; series mostly up to 91.7 µM. A digest of the protocol:
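CellTiter-Glo luminescence (intracellular ATP, 20 min room temperature) after 40 hr compound exposure at 37 °C of 1000 glomerulus-derived human kidney mesenchymal cells/well; AC50 values obtained by fitting qHTS concentration-response data to the Hill equation.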

With `N#Cc1ccccc1`, the Potency in [1], in [2], in [3], in assay [4], in [5] and in [6] was greater than 92 µM in each case. Further, the call in assay [7], in assay [16], in assay [17], in assay [18] and in [19] was inactive. Further, in assay [8], the activity change, negative = cytotoxicity was 6.76%. Besides, the Potency entry in [9], in [10], in [11], in [12], in [13] and in [14] was “inactive” in each case. The caspase-3 activation in assay [15] was -1.39%.
As to `COc1ccc(N)c(C)c1`, the Potency in [1], in assay [2], in assay [3], in assay [4], in [5] and in assay [6] was greater than 92 µM in each case. Besides, the compound was called inactive in assay [7], in assay [16], in assay [17] and in assay [19]. Besides, in assay [8], the activity change, negative = cytotoxicity was 11.2%. Besides, the Potency entry in [9], in [10], in assay [11], in assay [12], in assay [13] and in assay [14] was “inactive” in each case. For the same compound, in assay [15], the caspase-3 activation is 0.894%.
For `C/C=C1\CC2C=CC1C2` (stereo not drawn), the Potency in assay [1], in assay [2], in assay [3], in [4], in [5] and in [6] was greater than 92 µM throughout. Moreover, the outcome in [7], in assay [16], in assay [17], in assay [18] and in assay [19] was inactive. Also, the activity change, negative = cytotoxicity in assay [8] is 4.82%. In addition, the Potency entry in assay [9], in [10], in [11], in assay [12], in assay [13] and in [20] was “inactive” throughout. Moreover, in assay [15], the caspase-3 activation is -1.14%.
As to `CC=C(Cl)Cl`, the Potency in [1], in assay [2], in assay [3], in assay [4], in assay [5] and in [6] was greater than 92 µM throughout. The outcome in assay [7], in assay [16], in assay [17] and in assay [19] was inactive. For the same compound, in assay [8], the activity change, negative = cytotoxicity is -2.96%. Further, the Potency entry in assay [9], in assay [10], in assay [11], in [12], in assay [13] and in assay [14] was “inactive” each time. In assay [15], the caspase-3 activation was -0.538%.
Turning to `CC(=O)CCc1ccccc1`, the Potency in assay [1], in [2], in [3], in [4], in assay [5] and in [6] was greater than 92 µM in each case. In addition, the compound was classed as inactive in assay [7], in [16] and in [19]. In addition, the activity change, negative = cytotoxicity in [8] is -2.11%. In addition, the Potency result in [9], in assay [10], in assay [11], in assay [12], in assay [13] and in assay [20] was “inactive” in each case. For the same compound, the Potency entry in [14] is “inactive”. For the same compound, the caspase-3 activation in assay [15] was -1.19%.
Consider `CCCCC(CC)CO` (stereo not drawn), for which the Potency in assay [1], in [2], in assay [3], in assay [4], in assay [5] and in assay [6] was greater than 92 µM throughout. For the same compound, the compound was called inactive in assay [7], in assay [16], in [17], in assay [18] and in assay [19]. Further, the activity change, negative = cytotoxicity in assay [8] was -1.19%. Also, the Potency result in [9], in [10], in assay [11], in assay [12], in assay [13] and in assay [14] was “inactive” each time. In addition, the caspase-3 activation in assay [15] is 0.69%.
Regarding `ICCc1ccccc1`, the Potency in assay [1], in [2], in assay [3], in assay [4], in assay [5] and in assay [6] was greater than 92 µM each time. Moreover, the result in assay [7], in assay [16], in assay [17], in [18] and in assay [19] was inactive. Besides, in assay [8], the activity change, negative = cytotoxicity is 0.359%. The Potency result in assay [9], in assay [11], in [13], in assay [20] and in assay [14] was “inactive” in each case. Further, the viability change, negative = cytotoxic in assay [12] was -96.6% (active). For the same compound, the caspase-3 activation in [15] is 0.274%.
For `CCNc1cc(O)ccc1C`, the Potency in [1], in assay [2], in assay [3], in assay [4], in assay [5] and in [6] was greater than 92 µM throughout. In addition, the compound was called inactive in assay [7], in assay [16], in [17], in assay [18] and in assay [19]. In [8], the activity change, negative = cytotoxicity was 4.09%. Further, the Potency entry in assay [9], in [10], in [11], in [13] and in assay [20] was “inactive” throughout. Besides, the caspase-3 activation in assay [15] was 0.87%.
